Most compounds without a hit are left out; they make up all but 2% or so of the library.
Calb FLC: C. albicans growth modulation with fluconazole; C. albicans CaCi-2 (fluconazole-resistant clinical isolate) + fluconazole, Alamar Blue growth, 48 h; growth inhibition, % (no concentration beside the values); 0.57% of 300,000 active; AID 1979;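 active = growth inhibition above about 58% in most replicates, limit read from the data, passing the limit was not always enough; inconclusive = exactly half the replicates above a set limit; inactive = most replicates below a set limit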;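 also: all wells also contain fluconazole at 8 µg/ml as a sub-toxic cotreatment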
CR mimetic SO: lowers age-related superoxide in aged yeast cells | S. cerevisiae aged cells, superoxide DHE fluorescence; stronger effect = lower value | superoxide response (% of plate mean), % at 10 µM | 0.18% of 330,000 active | AID 2690;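 active = superoxide response under a set limit, about three screen SD below normal, cut at about 65% in these data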;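 also: yeast aged for seven days with compound at 30 °C before DHE staining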
Platelet DG rel: platelet dense granule release activity; 0.22% of 300,000 active; inhibition, %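 (compounds screened at 7.5 µM in platelet-rich plasma)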; human platelet-rich plasma, SFLLRN dense granule ATP release, luminescence;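 active = mean replicate score, as percent of positive control, at or above 50; inconclusive = mean below 50 but at least one replicate at or above 50; inactive = mean and every replicate below 50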
SKKanGAS inh: inhibitors of SKKanGAS S. pyogenes growth in kanamycin (SK-promoter or general growth effect); BacTiter-Glo, 6 h; inhibition, % at 7.5 µM; 1.3% of 300,000 active; AID 1662;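 active = mean replicate score, as percent of positive control median, at least 50; inconclusive = mean below 50 but one replicate at or above 50; inactive = mean and every replicate below 50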;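 also: strain carries kanamycin resistance gene driven by streptokinase promoter and grows in 40 µg/ml kanamycin; loss of luminescence reflects streptokinase promoter inhibition or plain growth inhibition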
PolyA inh: blocks polyadenylation in yeast reporter cells | 0.02% of 300,000 active | AID 1875 | activity score, % at 12 µM | S. cerevisiae SKY197-pL101 polyadenylation reporter, beta-gal luminescence; efflux-impaired pdr1/pdr3 knockout yeast; score 100 = 6 SD above DMSO;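 active = lowest replicate activity score at least 50, where 100 means six control SD above control mean; inconclusive = lowest score under 50 but half or more replicates reach 50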;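 also: yeast exposed to compound for 9 h at 30 °C; higher score means more reporter readthrough which indicates perturbed polyadenylation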
Hits are given with their value; – = inactive; ? = inconclusive; · = not tested or not shown.

SMILES | Calb FLC | CR mimetic SO | Platelet DG rel | SKKanGAS inh | PolyA inh
CCn1c(Cc2cccn2C)nnc1SCC(=O)c1ccc(C)cc1 | – | – | 58 | – | –
CCCn1c(=N)n(CC(=O)c2ccc(Cl)cc2)c2ccccc21 | – | – | – | – | –
Cc1ccc(Cc2cnc(NC(=O)c3cccs3)s2)cc1 | – | – | – | 78 | –
CCn1c(-c2ccccc2)c[nH]c1=S | – | – | – | 72 | –
Cc1cc2n(n1)C(c1c[nH]c3ccccc13)Nc1ccccc1-2 (stereo unspecified) | – | – | – | 63 | –
CC(C)[C@H](NC(=O)c1ccccc1)C(=O)NC1=NCCS1 | · | – | · | · | ·
CCOC(=O)C1=C(COC(=O)Cc2c(F)cccc2Cl)NC(=O)NC1C (stereo unspecified) | · | – | · | · | ·
CCCCCCCCCCCCCCCC(O)C(N)CO (stereo unspecified) | · | – | – | 75 | –
CC(=O)c1ccc(NC(=S)Nc2ccc(Br)c(Cl)c2)cc1 | – | – | – | 94.6 | –
OCCCNc1cc(-c2ccnc(Nc3cccc(Cl)c3)n2)ccn1 | 114.1 | – | – | – | –
COC(=O)c1nn(-c2ccc(-c3ccccc3)cc2)cc1O | – | – | 64 | – | –
CCOC(=O)N1CCN(C(=O)c2ccc3c(=O)n(CCC4=CCCCC4)c(=S)[nH]c3c2)CC1 | – | – | – | 67 | –
COC(=O)CS(=O)(=O)c1ccc2c(c1)CC(=O)N2 | – | – | 64.4 | – | –
COc1cccc(NC(=O)C(=O)NCCC2CCCCN2S(=O)(=O)c2ccccc2)c1 (stereo unspecified) | – | – | – | – | –
CC(=O)c1ccccc1NC(=O)Cn1c(=O)cnc2ccccc21 | – | – | – | – | –
Cc1cc(NC(=O)c2c(F)cccc2F)n(-c2nc3ccccc3[nH]2)n1 | – | – | – | – | –
COc1cccc(-c2cc(C(=O)Nc3ccc(N(C)C(C)=O)cc3)c3cc(Br)ccc3n2)c1 | – | – | – | – | –
CC(C)c1ccc(-c2cc(C(=O)N3N=C(C(F)F)CC3(O)C(F)F)c3ccccc3n2)cc1 (stereo unspecified) | – | – | – | 90 | –
Cn1c(N)c(C(=O)COC(=O)CCCc2c[nH]c3ccccc23)c(=O)n(C)c1=O | – | – | – | 75 | –
CC1(C)N=C(N)N=C(N)N1c1cccc(C(=O)O)c1 | – | – | – | – | –
Cc1ccc(/C=C/c2ccc(N(C)C)cc2)[n+](C)c1 | 82.4 | – | – | – | –
Oc1ccc(/C=N/Nc2ccc(C(F)(F)F)cn2)cc1 | – | – | – | – | –
O=[N+]([O-])c1ccc(N=Nc2c(Cl)cc(O)cc2Cl)cc1 | ? | – | 73 | 50 | –
COC(=O)c1ccc(C2/C(=C(/O)c3ccc4c(c3)CC(C)O4)C(=O)C(=O)N2Cc2ccncc2)cc1 (stereo unspecified) | – | – | ? | – | –
Cc1cc(C(=O)N/N=C/c2ccc3c(c2)OCO3)c(C)o1 | – | – | – | – | –
SMILES | Calb FLC | CR mimetic SO | Platelet DG rel | SKKanGAS inh | PolyA inh
COc1ccc(C(=O)NC2CCSc3ccccc32)cc1F (stereo unspecified) | – | – | – | – | –
Cc1cc(/C=N/NC(N)=S)c(C)n1-c1cccc(Cl)c1 | 104.0 | – | – | – | –
Cc1ccc(C)c(OCc2nc(-c3cccnc3)no2)c1 | – | – | – | – | –
O=C(NC(=S)Nc1ccccc1)c1cc(-c2ccccc2)nc2ccccc12 | – | – | – | – | –
CCCC(O)(CCC)C(=O)NNc1ccc(C)cc1 | 111 | – | – | – | –
COc1cc(C(=O)N/N=C/c2ccc(OC(=O)c3ccccc3Cl)c(OC)c2)ccc1O | – | – | – | 66 | –
c1ccc(-c2nc(-c3ccccn3)no2)cc1 | – | – | – | – | –
C/C(CC(=O)Nc1ccc(F)cc1)=N\NC(=O)Cc1csc(N)n1 | – | 64 | – | – | –
NC(=O)NC(=O)COC(=O)c1sc2ccccc2c1Cl | – | – | – | – | –
CCn1nc(C(=O)Nc2cc(Cl)ccc2-n2cncn2)c2ccccc2c1=O | – | – | – | – | –
CC(=O)c1ccc(N2CCN(S(=O)(=O)c3c(C(=O)N4CCCC4)c(C)n(C)c3C)CC2)cc1 | – | – | – | – | –
Oc1ccc(F)cc1-c1cc(-c2ccc3c(c2)OCCO3)n[nH]1 | – | – | – | 56 | –
O=C(Nc1cc(-c2ccccc2)[nH]n1)c1ccc(Cl)cc1 | – | – | – | 75.0 | –
COc1ccc(CNC(=O)Cc2csc(NC(=O)Nc3ccccc3OC)n2)cc1 | – | – | – | 55 | –
COc1ccc(Cc2n[nH]c(=S)n2NC(=O)Nc2ccc(Cl)c(Cl)c2)cc1 | – | – | – | 65 | –
Cc1cccc(/C=c2\s/c(=C\C(=O)C(C)(C)C)[nH]c2=O)c1 | – | – | – | 77 | –
CCOC(=O)c1[nH]c2ccc(OC)cc2c1NC(=O)c1ccccc1C(=O)O | – | – | – | – | –
CCSc1nnc(NC(=O)c2ccc3ccccc3n2)s1 | – | – | – | 82 | –
O=C(Nc1ccc(Br)cc1)c1cccc(-n2cnnn2)c1 | – | – | – | – | –
Cc1cccc(Cc2cnc(N3C(=N)SC(C)C3=O)s2)c1 (stereo unspecified) | 94 | – | – | 93 | –
O=C(OCc1csc(Nc2ccccc2)n1)c1ccc(Cl)cc1 | – | – | – | 55 | –
CC1CCCN(Cc2c(O)ccc3c(=O)c(-c4nc5ccccc5s4)c(N)oc23)C1 (stereo unspecified) | 81 | – | – | – | –
CC(C)(C)c1ccc(C(=O)N2CCN(C(=O)c3ccco3)CC2)cc1 | – | – | – | 50 | –
CON/C=C(\C=Nc1ccc(Cl)cc1Cl)c1ncc(C(F)(F)F)cc1Cl | 93.8 | – | – | – | –
CCCC(C)NC(=O)Cc1ccc(S(=O)(=O)N2CCOCC2)s1 (stereo unspecified) | · | – | · | · | ·
SMILES | Calb FLC | CR mimetic SO | Platelet DG rel | SKKanGAS inh | PolyA inh
C=CCSc1nc(-c2ccccc2)c2cc(Cl)ccc2n1 | – | – | – | 57 | –
N/C(=N\OC(=O)c1ccc2ccccc2c1)c1ccccn1 | – | – | 66.0 | – | –
O=C(NNC(=O)c1cc(Br)ccc1O)c1csc(N2CCOCC2)n1 | · | – | · | · | ·
CC(C)=CCc1cc([C@@H]2CC(=O)c3ccc(O)c(CC=C(C)C)c3O2)ccc1O | – | – | – | 86.0 | –
COc1ccc(/C=C2\SC(=Nc3ccccc3)NC2=O)cc1 | – | – | – | – | –
COc1ccccc1NC(=O)CSc1nnnn1C1CCCCC1 | – | – | – | – | –
COc1ccc(CNC(=O)CCS(=O)(=O)c2ccc3c(c2)CC(C)N3C(=O)C2CC2)cc1 (stereo unspecified) | – | – | – | – | –
O=C(c1cc2cc(F)ccc2[nH]1)N1CCN(c2cccc(Cl)c2)CC1 | – | – | – | – | –
Cc1cccc(C(=O)Nc2scc(-c3ccc(Br)cc3)c2C(=O)O)c1 | – | – | – | 89 | ?
CCC(=O)NC(c1ccco1)c1cc(Cl)c2cccnc2c1O (stereo unspecified) | 90.3 | – | – | – | –
Cc1ccc(S(=O)(=O)Cc2ccc(C(=O)N3CCN(c4cccc(C)c4C)CC3)o2)cc1 | – | – | 94 | – | –
CC1CCCC(NC(=O)/C=C/c2c(F)cccc2Cl)C1C (stereo unspecified) | – | – | – | – | –

Screening results from PubChem.
